# Reference: PubChem BioAssay (NCATS)
# “And” between values parts separate entries of the source, which are not always exact repeats. Equal entries are not always repeated. Records with an inconclusive call do not appear. The source made the active and inactive calls. Unless noted, calls follow the shape of the full dose curve.
# Legend:
# [1] = qHTS Assay for Lipid Storage Modulators (AID 1519); details: Drosophila S3 cells, BODIPY lipid droplet/cell ratio, laser cytometry, cells loaded with oleic acid; as to activity change, negative = inhibition: % is scaled to controls: 0 for no effect and ±100 for the full control effect
# Summary of the method: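 Cells seeded at 5,000 per well were treated with compounds over a concentration series and loaded with oleic acid (400 uM, as added). Lipid droplet fluorescence (488 nm excitation, 500-530 nm channel) was read by laser-scanning cytometry and normalized to 20 uM Triacsin C.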
# [2] = target: DNA repair nuclease/redox regulator APEX1 (Homo sapiens) (UniProt P27695); experiment: qHTS Validation Assay for Inhibitors of the Human Apurinic/apyrimidinic Endonuclease 1 (APE1) (AID 1705; active = well fitted curve in the direction sought with a large enough effect; an effect the other way counts as inactive or inconclusive; also: potency is read from the fitted curve at half-maximal effect;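 as to activity change, negative = inhibition: TAMRA fluorescence gain over two minutes as APE1 cuts a quenched THF abasic duplex; % is scaled to controls: 0 for no effect and ±100 for the full control effect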); details: purified APE1 endonuclease activity, fluorescence, titration; series mostly up to 57.1 µM
# Sequence of DNA repair nuclease/redox regulator APEX1 (Homo sapiens) (P27695 whole entry, looked up): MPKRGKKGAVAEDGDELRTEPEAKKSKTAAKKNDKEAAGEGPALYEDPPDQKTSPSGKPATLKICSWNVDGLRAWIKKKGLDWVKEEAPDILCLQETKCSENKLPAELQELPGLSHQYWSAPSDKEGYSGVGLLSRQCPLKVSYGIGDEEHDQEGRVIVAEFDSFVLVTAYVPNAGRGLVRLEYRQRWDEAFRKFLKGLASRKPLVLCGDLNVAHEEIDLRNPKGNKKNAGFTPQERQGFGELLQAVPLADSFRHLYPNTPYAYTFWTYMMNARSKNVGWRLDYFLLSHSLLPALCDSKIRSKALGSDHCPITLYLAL
# Summary of the method: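 qHTS, 1536-well. APE1 + cpd 15 min RT → 50 nM TAMRA/BHQ-2 THF-abasic dsDNA substrate → kinetic fluorescence, 3 reads/60 s; delta(read3−read1) = reaction progress. No-enzyme buffer = negative control.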
# [3] = Counterscreen for APE1 Inhibitors: Fluorescent Dye Displacement Validation Assay (AID 1707; active = well fitted curve in the direction sought with a large enough effect; an effect the other way counts as inactive or inconclusive;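 also: plate controls were ThO with dsDNA and no compound for no effect and ThO without dsDNA for full effect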); details: fluorescent dye displacement from DNA; series mostly up to 57.1 µM
# Summary of the method: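 Compounds are scored by their ability to displace Thiazole Orange (250 nM) from a 50 nM TAMRA-tagged duplex bearing a tetrahydrofuran abasic site. Buffer is 50 mM Tris-HCl pH7.5, 50mM NaCl, 2 mM MgCl2, 0.01% Tween-20.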
# [4] = target: Endonuclease 4 (Escherichia coli (strain K12)) (UniProt P0A6C1); experiment: Counterscreen for APE1 Inhibitors: qHTS Validation Assay for Inhibitors of Endonuclease IV (AID 1708; active = well fitted curve in the direction sought with a large enough effect; an effect the other way counts as inactive or inconclusive; also: potency is read from the fitted curve at half-maximal effect); details: E. coli endonuclease IV, DNA cleavage fluorescence
# Summary of the method: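 Concentration-response counterscreen run identically to the APE1 assay: 15 min room-temperature preincubation of 2 nM enzyme with compound, reaction started with 50 nM quenched abasic DNA, progress taken from kinetic fluorescence.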
# [5] = qHTS for differential inhibitors of proliferation of Plasmodium falciparum line 7G8 (AID 1815; active = well fitted curve in the direction sought with a large enough effect; an effect the other way counts as inactive or inconclusive;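 also: parasite growth measured after three days of incubation; plate controls were vehicle wells for no effect and reference inhibitor wells for full effect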); details: Plasmodium falciparum 7G8 proliferation inhibition; series mostly up to 28.7 µM
# [6] = measured here: cell count channel max response
# [7] = measured here: lipid channel max response
structure (smiles),measurement,setting,value
CC(=O)NO,"activity change, negative = inhibition",[1]; at 57.5 µM (top of the series),3.44% (inactive)
same,max response,[1]; [6],22.2%
same,max response,[1]; [7],28.9%
CC[C@H](c1ccc(O)cc1)[C@@H](CC)c1ccc(O)cc1,"activity change, negative = inhibition",[1]; at 25.7 µM (top of the series),-3.44% (inactive)
same,max response,[1]; [6],-23%
same,max response,[1]; [7],-23.9%
CCCCc1cc2ccccc2c(OCCN(C)C)n1,"activity change, negative = inhibition",[1]; at 25.7 µM (top of the series),-1.95% (inactive)
same,max response,[1]; [6],-12.7%
same,max response,[1]; [7],-12.3%
Nc1ccc(C(=O)NCC(=O)O)cc1,"activity change, negative = inhibition",[1]; at 25.7 µM (top of the series),-0.313% (inactive)
same,max response,[1]; [6],-0.767%
same,max response,[1]; [7],0.146%
O=C(O)P(=O)(O)O,"activity change, negative = inhibition",[1]; at 57.5 µM (top of the series),3.11% (inactive)
same,max response,[1]; [6],17.9%
same,max response,[1]; [7],24.7%
CCc1oc2ccccc2c1C(=O)c1cc(Br)c(O)c(Br)c1,"activity change, negative = inhibition",[1]; at 25.7 µM (top of the series),0.0966% (inactive)
same,max response,[1]; [6],-13%
same,max response,[1]; [7],-17.1%
CCCc1ncc(C[n+]2ccccc2C)c(N)n1,"activity change, negative = inhibition",[1]; at 25.7 µM (top of the series),-1.66% (inactive)
same,max response,[1]; [6],1.76%
same,max response,[1]; [7],0%
CC(=O)Nc1ccc(S(=O)(=O)Nc2ccc([N+](=O)[O-])cc2)cc1,"activity change, negative = inhibition",[1]; at 57.5 µM (top of the series),7.58% (inactive)
same,max response,[1]; [6],4.05%
same,max response,[1]; [7],18.4%
CCOC(=O)Nc1ccc2c(c1)N(C(=O)CCN1CCOCC1)c1ccccc1S2,"activity change, negative = inhibition",[1]; at 25.7 µM (top of the series),-4.54% (inactive)
same,max response,[1]; [6],-0.906%
same,max response,[1]; [7],-3.86%
OCCOCCN1CCN(C2=Nc3ccccc3Sc3ccccc32)CC1,"activity change, negative = inhibition",[1]; at 57.5 µM (top of the series),5.93% (inactive)
same,max response,[1]; [6],10.4%
same,max response,[1]; [7],19.3%
CCN(CC)CCOC(=O)C(Cc1cccc2ccccc12)CC1CCCO1 (configuration not stated),"activity change, negative = inhibition",[1]; at 57.5 µM (top of the series),2.17% (inactive)
same,max response,[1]; [6],20.1%
same,max response,[1]; [7],24.7%
CCc1cc(Cl)c(OC)c(C(=O)NC[C@@H]2CCCN2CC)c1O,"activity change, negative = inhibition",[1]; at 25.7 µM (top of the series),-7.25% (inactive)
same,max response,[1]; [6],-16.4%
same,max response,[1]; [7],-19.5%
NS(=O)(=O)c1cc(C(=O)O)cc(N2CCCC2)c1Oc1ccccc1,"activity change, negative = inhibition",[1]; at 25.7 µM (top of the series),-4.05% (inactive)
same,max response,[1]; [6],-4.21%
same,max response,[1]; [7],-6.59%
CC(C)NCC(O)c1ccc2ccccc2c1 (configuration not stated),"activity change, negative = inhibition",[1]; at 57.5 µM (top of the series),9.75% (inactive)
same,max response,[1]; [6],8.22%
same,max response,[1]; [7],21.3%
O=C1C(=O)c2ccccc2C(O)=C1C1CCC(c2ccc(Cl)cc2)CC1 (configuration not stated),"activity change, negative = inhibition",[1]; at 57.5 µM (top of the series),10.1% (inactive)
same,max response,[1]; [6],7.54%
same,max response,[1]; [7],21.8%
CN1CCC(OC(c2ccccc2)c2ccccc2)CC1,"activity change, negative = inhibition",[1]; at 25.7 µM (top of the series),-2.89% (inactive)
same,max response,[1]; [6],-24.7%
same,max response,[1]; [7],-25.4%
COc1cc(C(=O)NCc2ccc(OCCN(C)C)cc2)cc(OC)c1OC,"activity change, negative = inhibition",[1]; at 25.7 µM (top of the series),-1.74% (inactive)
same,max response,[1]; [6],-6.84%
same,max response,[1]; [7],-7.91%
CCCCNc1ccc(C(=O)OCCOCCOCCOCCOCCOCCOCCOCCOCCOC)cc1,"activity change, negative = inhibition",[1]; at 25.7 µM (top of the series),-1.21% (inactive)
same,max response,[1]; [6],-3.1%
same,max response,[1]; [7],-4.96%
COC(=O)C(c1ccccc1Cl)N1CCc2sccc2C1 (configuration not stated),"activity change, negative = inhibition",[1]; at 57.5 µM (top of the series),8.17% (inactive)
same,max response,[1]; [6],3.08%
same,max response,[1]; [7],15.9%
CCN(CC)CCOc1ccc2c(c1)C(=O)c1cc(OCCN(CC)CC)ccc1-2,"activity change, negative = inhibition",[1]; at 57.5 µM (top of the series),7.59% (inactive)
same,max response,[1]; [6],-3.23%
same,max response,[1]; [7],9.04%
CC(C)(C)NC[C@H](O)COc1cccc2c1CCCC2=O,"activity change, negative = inhibition",[1]; at 25.7 µM (top of the series),-0.268% (inactive) and -1.87% (inactive)
same,max response,[1]; [6],-9.82% and 1.67%
same,max response,[1]; [7],-10.4% and -0.857%
CCOC(=O)c1ccc(N)cc1,"activity change, negative = inhibition",[1]; at 25.7 µM (top of the series),4.88% (inactive)
same,max response,[1]; [6],-2.21%
same,max response,[1]; [7],-0.169%
COc1cc(C)nc(-n2nc(C)cc2OC)n1,"activity change, negative = inhibition",[1]; at 25.7 µM (top of the series),-0.43% (inactive)
same,max response,[1]; [6],-1.69%
same,max response,[1]; [7],-3.43%
CCC(Cc1c(I)cc(I)c(N)c1I)C(=O)O (configuration not stated),"activity change, negative = inhibition",[1]; at 57.5 µM (top of the series),4.6% (inactive)
same,max response,[1]; [6],19.5%
same,max response,[1]; [7],27.1%
C[N+]1(C)CCC(=C(c2ccccc2)c2ccccc2)CC1,"activity change, negative = inhibition",[1]; at 25.7 µM (top of the series),0.0072% (inactive)
same,max response,[1]; [6],2.33%
same,max response,[1]; [7],0.67%
CCCCCN=C(N)N/N=C/c1c[nH]c2ccc(OC)cc12,"activity change, negative = inhibition",[1]; at 57.5 µM (top of the series),10.2% (inactive) and 3.1% (inactive)
same,max response,[1]; [6],15.4% and 9.7%
same,max response,[1]; [7],28.4% and 15.4%
COc1ccc(CN(CCN(C)C)c2ncccn2)cc1,"activity change, negative = inhibition",[1]; at 57.5 µM (top of the series),7.7% (inactive)
same,max response,[1]; [6],6.82%
same,max response,[1]; [7],17.3%
CC(C(=O)O)c1cccc(Oc2ccccc2)c1 (configuration not stated),"activity change, negative = inhibition",[1]; at 57.5 µM (top of the series),9.66% (inactive)
same,max response,[1]; [6],14.6%
same,max response,[1]; [7],29.6%
Nc1ccc(S(=O)(=O)Nc2cnc3ccccc3n2)cc1,"activity change, negative = inhibition",[1]; at 25.7 µM (top of the series),-4.76% (inactive)
same,max response,[1]; [6],-5.93%
same,max response,[1]; [7],-10.6%
Cc1cc(-c2ccccc2)nnc1NCCN1CCOCC1,"activity change, negative = inhibition",[1]; at 25.7 µM (top of the series),1.62% (inactive)
same,max response,[1]; [6],-6.4%
same,max response,[1]; [7],-4.28%
CCCCC(CC)CN1CN(CC(CC)CCCC)CC(C)(N)C1 (configuration not stated),"activity change, negative = inhibition",[1]; at 57.5 µM (top of the series),3.27% (inactive)
same,max response,[1]; [6],28.9%
same,max response,[1]; [7],41.5%
CC(=O)NCCCCCC(=O)O,"activity change, negative = inhibition",[1]; at 57.5 µM (top of the series),4.31% (inactive)
same,max response,[1]; [6],6.35%
same,max response,[1]; [7],14.8%
CCN1CCCC(OC(=O)C(c2ccccc2)c2ccccc2)C1 (configuration not stated),"activity change, negative = inhibition",[1]; at 57.5 µM (top of the series),-10.7% (inactive)
same,max response,[1]; [6],-5.03%
same,max response,[1]; [7],-14.3%
Cc1c(-c2ccccc2)oc2c(C(=O)OCCN3CCCCC3)cccc2c1=O,"activity change, negative = inhibition",[1]; at 25.7 µM (top of the series),1.6% (inactive)
same,max response,[1]; [6],5.61%
same,max response,[1]; [7],7.37%
CN(C)CCOC(=O)C(c1ccccc1)C1(O)CCCC1 (configuration not stated),"activity change, negative = inhibition",[1]; at 57.5 µM (top of the series),8.35% (inactive)
same,max response,[1]; [6],13.8%
same,max response,[1]; [7],27.5%
CC(=O)OCC1=C(C(=O)O)N2C(=O)[C@@H](NC(=O)CSc3ccncc3)[C@H]2SC1,Potency,[2],8.91 µM (active)
same,outcome,[3],inactive
same,Potency,[4],15.8 µM (active)
same,outcome,[5],inactive
NC(N)=NCc1cccc(I)c1,Potency,[2],inactive
same,outcome,[3],inactive
same,outcome,[5],inactive
